Sampled rows, rich in hits. Any-hit rate of the full collection: about 3.5%.
IkB sig inh – IkB Signaling; ABC-DLBCL IkBa-CBG/CBR dual luciferase ratio, 4 h; response scale: scaled: untreated 0%, proteasome inhibitor 100%; Potency, µM (titrated, usually from 57.1 µM), inactives show at the highest dose IkBa stabilization activation; hit rate 0.04% among 110,000; AID 445, 2006; active means well fitted curve in the direction sought with a large enough effect in the signal ratio, not every such curve was filed as active; inconclusive means small, poorly fitted or top-dose-only effect, or a change in a side signal; the % refers to the signal ratio;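 further: the direction sought is a rising ratio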
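Curves were fitted separately to fusion (green), unfused (red) and ratio luminescence, then classed by r2, magnitude and activity. Cells: OCI-Ly3, 4 h compound plus doxycycline at 37C; 10 uM MG-132 defined full response.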
CRE-bla Fsk – Cell signaling CRE-BLA (Fsk stim) | hit rate 2.5% among 71,000 | Potency, µM (doses to about 38.2 µM), for inactives: top-dose activity change, negative = inhibition, actives largely listed as activators | CHO CRE-bla reporter (cAMP response element driving beta-lactamase), forskolin EC10, beta-lactamase ratio; active means well fitted activation curve with a large enough effect in the signal ratio, with a control signal flat, not every such curve was filed as active; inconclusive means small, poorly fitted or top-dose-only effect, or effect the other way, or a change in a side signal; the % refers to the signal ratio; further: % of control where 0% means no effect
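AC50 values, positive or negative, reflect shifts in EC10 NKH 477-induced CRE-bla reporter activity in CHO cells. Incubation lasted 3 h at 37 °C before CCF4 substrate (2 h, room temperature) and ratiometric 460/530 nm reading.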
HEK293 cAMP ctrl – qHTS Assay for Agonists of the Thyroid Stimulating Hormone Receptor: Activators of Intracellular cAMP Concentrations in Parental HEK 293. parental HEK293 CNG cAMP sensor, membrane potential fluorescence. Potency, µM (doses to about 57.1 µM), for the others: at the highest dose activation, actives largely listed as activators. hit rate 2.5% among 73,000. AID 938, 2007; active means well fitted activation curve with a large enough effect; inconclusive means small, poorly fitted or top-dose-only effect; inactive means no such curve, though single readings can be large or run the other way; further: % of control where 0% means no effect; nearly all actives have a fitted effect of over 55% in size
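Counterscreen for endogenous-receptor signalling: CNG-channel HEK 293 cells report cAMP rise by membrane depolarization. After 60 min dye equilibration with 100 uM RO 20-1724, compounds incubated 30 min before bottom-read fluorescence at 590 nm.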
Hsp90 Hop PPI – qHTS Assay for Disrupters of an Hsp90 Co-Chaperone Interaction; Hsp90 C-terminal peptide / TPR2A (Hop) interaction, human; AlphaScreen TPR2A-His6 binding biotin-Hsp90 C-terminal peptide; Potency, µM (top dose mostly 57 µM), for the others: top-dose activity change, negative = inhibition; hit rate 0.44% among 71,000; active means well fitted curve in either direction with a large enough effect; inconclusive means small, poorly fitted or top-dose-only effect, or another doubt; further: on the % scale 0 is the no-effect control and ±100 the full control effect
TSHR agonist – qHTS Assay for Agonists of the Thyroid Stimulating Hormone Receptor; Thyrotropin receptor (Homo sapiens), P16473; HEK293-CNG-TSHR cells (CNG channel as cAMP sensor), membrane potential dye, cAMP; Potency, µM (top dose mostly 57.1 µM), for the others: top-dose activation, most hits filed as activators; hit rate 0.48% among 73,000; active means well fitted activation curve with a large enough effect in the main read-out, with a control signal flat, not every such curve was filed as active; inconclusive means small, poorly fitted or top-dose-only effect, or a change in a side signal; inactive means no such curve, though single readings can be large or run the other way; % of control where 0% means no effect;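 further: the control signal comes from parental cells without the receptor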
Target sequence (P16473 whole entry, looked up): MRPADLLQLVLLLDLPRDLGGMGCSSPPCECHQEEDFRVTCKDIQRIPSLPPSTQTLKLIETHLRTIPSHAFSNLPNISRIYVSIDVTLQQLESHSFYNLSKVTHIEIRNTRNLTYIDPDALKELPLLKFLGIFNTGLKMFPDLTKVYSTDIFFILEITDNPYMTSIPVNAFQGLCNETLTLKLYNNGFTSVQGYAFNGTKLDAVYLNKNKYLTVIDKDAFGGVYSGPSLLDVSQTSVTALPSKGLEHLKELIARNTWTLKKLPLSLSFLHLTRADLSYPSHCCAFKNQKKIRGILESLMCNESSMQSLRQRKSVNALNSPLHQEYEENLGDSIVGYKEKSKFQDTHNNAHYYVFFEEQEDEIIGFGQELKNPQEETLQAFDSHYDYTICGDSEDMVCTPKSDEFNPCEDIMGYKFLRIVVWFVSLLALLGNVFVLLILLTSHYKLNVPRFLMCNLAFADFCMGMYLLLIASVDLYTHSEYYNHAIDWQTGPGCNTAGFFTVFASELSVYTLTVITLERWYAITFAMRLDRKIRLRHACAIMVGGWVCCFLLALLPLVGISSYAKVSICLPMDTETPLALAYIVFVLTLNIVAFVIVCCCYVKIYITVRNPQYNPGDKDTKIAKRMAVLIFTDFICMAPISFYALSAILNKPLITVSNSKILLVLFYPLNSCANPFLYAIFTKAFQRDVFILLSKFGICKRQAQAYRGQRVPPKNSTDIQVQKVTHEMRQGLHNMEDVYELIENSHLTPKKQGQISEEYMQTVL
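HEK 293 cells stably expressing TSHR and a cAMP-gated CNG channel; parental CNG-only cells as counterscreen. Cells preloaded 60 min with membrane potential dye plus 100 uM RO 20-1724, then compound 30 min; fluorescence read at 590 nm.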
The depositor's hits bear a star; u = inconclusive; x = no result shown; [ ] = another dose, or the depositor's remark. Potency means the concentration at half of the fitted maximal effect.

SMILES	IkB sig inh	CRE-bla Fsk	HEK293 cAMP ctrl	Hsp90 Hop PPI	TSHR agonist
Nc1nc(Cl)nc2c1ncn2[C@@H]1O[C@@H](CO)[C@@H](O)[C@H]1O	u	u	7.94µM*	-6.6%	u
Cc1ccc(C)c(-n2c(SCC(=O)Nc3nonc3C)nnc2-c2ccoc2C)c1	-0.2%	11.6%	25.1µM*	-2.8%	u
N#Cc1ccc2ccn(CC(=O)NC3CCCCCC3)c2c1	0.2%	-0.8%	3.16µM*	0.1%	u
C[C@@H](Cc1ccccc1)Nc1ncnc2c1ncn2[C@@H]1O[C@@H](CO)[C@H](O)[C@@H]1O	u	-7.2%	25.1µM*	-14.6%	u
CC(C)(C)n1nnnc1C(c1ccccc1)N1CCc2ccccc2C1 (stereo not drawn)	0.6%	-2.0%	u	-1.6%	u
O=C1C2=C(Nc3cc([N+](=O)[O-])ccc3N2)O[C@@H]1c1ccc([C@H]2OC3=C(Nc4ccc([N+](=O)[O-])cc4N3)C2=O)cc1	-2.2%[11.4 µM]	-3.6%[7.6 µM]	5.3%[11.4 µM]	-11.2%[11 µM]	-2.5%[11.4 µM]
CCC/C=C(\CCC)C(NS(=O)(=O)c1cccs1)c1ccc(C(=O)OC)cc1 (stereo not drawn)	x	-1.9%	u	u	u
N#Cc1nc(COc2ccc(Br)cc2)oc1N1CCCCCC1	4.1%	26.6%	25.1µM*	u	u
Cc1cc(C)cc(C(=N)c2ccccc2Cc2cccc3ccccc23)c1	1.3%[11.4 µM]	4.8%[7.6 µM]	2.1%[11.4 µM]	8.2%[11 µM]	3.8%[11.4 µM]
Cc1nc2sc3c(c2c2nc(-c4ccco4)nn12)CC(C)(C)OC3	-3.7%	3.16µM*	5.1%	0.6%	28.2%
CCOC(=O)N1CCN(C(=O)c2ccc3nc4ccsc4c(=O)n3c2)CC1	-4.0%	10µM*	-2.3%	-1.0%	2.7%
Cc1cc(C)c(OCC(=O)Nc2ccccc2N2CCOCC2)c(C)c1	3.6%	u	u	15.1%	u
CC(C)[C@@H]1C(=O)N(S(C)(=O)=O)[C@H]2CCN(C(=O)/C=C\CN3CCCCC3)[C@@H]12	0.3%	u	-0.6%	-3.4%	4.6%
O=C(c1ccncc1)N1CCC[C@@]2(CCN(C(c3ccccc3)c3ccccc3)C2)C1	1.1%[11.4 µM]	3.8%	3.98µM*	-3.8%	u
O=C(CSc1nc2ccccc2n1Cc1ccc(F)cc1)N1CCN(c2ccc(F)cc2)CC1	0.6%	x	x	x	x
c1ccc(Cn2nnc3c(N4CCCCCC4)ncnc32)cc1	7.4%	3.16µM*	24.2%	9.4%	9.9%
COc1ccc(CN(C(=O)c2ccco2)c2ccc(Br)cc2)cc1OC	u	u	31.6µM*	u	u
CC(C)(C)n1nnnc1CN(Cc1ccco1)Cc1cc2cc3c(cc2[nH]c1=O)OCO3	0.8%	6.2%	-10.0%	-0.3%	-0.9%
CCOC(=O)c1sc2nc(-c3ccco3)c3c(c2c1N)CC(C)(C)OC3	u	-27.1%	2.3%	-1.6%	-0.6%[11.4 µM]
COc1ccc(-c2cc(OC(=O)c3ccc(Cl)cc3)c3c(C)oc(C)c3c(=O)c2)cc1	9.8%	x	x	x	x
COc1cccc(-c2cncnc2NCc2cccnc2)c1	1.4%[11.4 µM]	-5.5%	-8.2%	-11.0%	2.2%
Cc1ccc(NC(=O)Cn2c(-c3cncs3)nc3ccccc32)c(Br)c1	1.6%	x	x	x	x
CO[C@H]1COC(=O)[C@H](C)NC(=O)[C@@H](C)COC(=O)[C@H]2CCCN2C(=O)C/C=C\[C@H]1C	x	x	-1.8%[11.4 µM]	x	-1.2%[11.4 µM]
COc1ccc(C)cc1NS(=O)(=O)c1cccc2cccnc12	2.0%	10.0%	u	-10.6%	u
CCOC(=O)CC(=O)CSc1nc(-c2cccnc2)cc(C)c1C#N	-2.9%	u	2.3%	-2.1%	4.6%
SMILES	IkB sig inh	CRE-bla Fsk	HEK293 cAMP ctrl	Hsp90 Hop PPI	TSHR agonist
O=C(CSc1n[nH]c(-c2ccc(F)cc2)n1)NCc1ccccc1Cl	-1.0%	x	x	x	x
CCc1ccccc1N(C)C(=O)c1cn(-c2cccc(OC)c2)c(=O)c2ccccc12	-2.4%	x	x	x	x
Cc1cc(C)nc(SCc2nnc(SCc3ccccc3Cl)o2)n1	7.3%	20.2%	20µM*	u	u
COc1ccc(OC)c(CCNC(=O)CS(=O)(=O)Cc2nc(-c3ccccc3C)oc2C)c1	u	-8.5%	15.8µM*	-5.8%	u
COC(=O)c1c(C(=O)OC)c2cc(C)ccn2c1Cl	-2.7%	u	20µM*	18.1%	u
CCCn1c(C)nc2c(NCC(C)(C)CN(C)C)nc(C)nc21	x	1.2%	4.3%	-1.9%	10.1%
CC[N+]1(C)[C@@H]2CC[C@H]1CC(OC(=O)[C@H]1CC[C@@](C(=O)OC3C[C@H]4CC[C@@H](C3)[N+]4(C)CC)(c3ccccc3)c3ccccc31)C2 (stereo partly drawn)	0.9%[25.6 µM]	-8.0%[17.1 µM]	-3.1%[25.6 µM]	-1.2%[26 µM]	5.1%[25.6 µM]
CCc1c(C)c(C#N)c2nc3ccccc3n2c1N(C)C	-1.2%	2.51µM*	u	1.0%	u
O=C(NCc1ccco1)c1cc2c(s1)CCCCC2	u	u	17.1%	-5.1%	7.1%
Cc1cc(NC(=O)Nc2ccc(N(C)C)cc2)c2cc(F)cc(F)c2n1	u	14.4%	-13.6%	7.94µM*	-14.5%
Cc1nnc(C)n1/N=C/c1cc(Br)ccc1O	x	x	-21.3%	x	-6.7%
N#CCCn1c(=O)c(-c2cccs2)nc2cnc(OCc3ccccc3)nc21	1.8%[11.4 µM]	1.26µM*	11.8%	-9.0%	-6.9%
Cc1cccc(C)c1NC(=O)C(c1cccs1)N(Cc1ccco1)C(=O)Cn1nnc2ccccc21 (stereo not drawn)	1.1%	-1.6%	15.8µM*	0.1%	u
CC(C)C(=O)NCCn1ccc2ccccc21	2.8%	-9.8%	11.4%	2.1%	8.6%
O=C(CCN1CCN(c2ccc(Cl)cc2)CC1)Nc1ccccc1F	u	-5.0%	25.1µM*	-2.5%	u
COc1ccc(OC)c(-c2cc(C(=O)N3CCc4ccccc4C3)no2)c1	u	5.01µM*	u	11.0%	u
Cc1cc2c(c(C)nn2-c2ccccc2)c(=O)o1	-0.2%	10µM*	11.3%	-0.2%	0.0%
Cc1ccc(-n2nnnc2SCC(=O)Nc2ccccc2N2CCCCC2)cc1C	2.0%	u	3.16µM*	22.1%	u
Cc1ccc(S(=O)(=O)c2cc3c(=O)n4ccccc4nc3n(CC3CCCO3)c2=N)cc1C (stereo not drawn)	-0.9%	2µM*	-27.5%	0.1%	-51.0%
COc1ccccc1CNc1cc(-c2ccccc2OC)ncn1	15.4%[11.4 µM]	u	15.8µM*	7.0%	u
COCCn1c(-c2ccccc2)nc2oc3ccccc3c(=O)c2c1=O	0.1%	u	8.3%	-2.6%	4.8%
Cc1cccn2c(=O)c3cc(C(=O)N4CCN(C(=O)c5ccco5)CC4)n(C)c3nc12	-1.7%	15.8µM*	-8.4%	-2.8%	5.9%
O=c1c(-c2ccc(Cl)cc2)nc2cnc(N3CCNCC3)nc2n1Cc1ccc(F)cc1	-1.3%[11.4 µM]	u	-17.4%	15.4%	-8.2%
Cc1nc2c(-c3ccccc3)c(C)nn2c(C)c1CC(=O)O	-1.3%	u	16.2%	-2.6%	-2.7%
